# Source: PubChem (National Center for Advancing Translational Sciences (NCATS))
# Compounds with a hit are over-represented: about 3.6% of the library has one in this group of screens.
# GCN5L2 inh – inhibitors of human GCN5L2 histone acetyltransferase; Q92830; GCN5L2 HAT assay, ThioGlo1 CoA-SH fluorescence; Potency, µM (titrated, usually from 58.9 µM), for the others: top-dose activity change, negative = inhibition, hits mostly inhibitors; actives 0.21% (n = 390,000); AID 504327; note: % is set by controls: 0 for no effect and ±100 for the full control effect
#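 Preincubate 20nM GCN5L2 with compound 15 min, RT → add 50uM ThioGlo1 + 75uM H3(1-25) + 70uM acetyl-CoA → read fluorescence 0 and 20 min. Primary qHTS; fluorescent artifacts likely.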
# NPSR antag – neuropeptide S receptor (human) antagonism, cAMP; Potency, µM (highest dose often 38.3 µM), without a hit: top-dose activity change, negative = inhibition, actives largely listed as inhibitors; CHO-NPSR cells, cAMP TR-FRET, antagonist mode; actives 1% (n = 220,000); AID 1461; note: % is set by controls: 0 for no effect and ±100 for the full control effect; nearly all actives have a fitted effect of over 50% in size
# JMJD2E inh – JMJD2E (human) inhibition | JMJD2E catalytic domain, FDH-coupled NADH fluorescence (FDH is formaldehyde dehydrogenase) | Potency, µM (top dose mostly 57.1 µM), for inactives: top-dose activity change, negative = inhibition, usual class: inhibitors | actives 1.6% (n = 230,000) | AID 2147; active = well fitted inhibition curve with a large enough effect, not every such curve was filed as active; inconclusive = small, poorly fitted or top-dose-only effect, or another doubt; inactive = no such curve, though single readings can be large or run the other way;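 note: 0% = wells with enzyme and -100% = buffer wells without enzyme; nearly all actives have a fitted effect of over 50% in size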
# Target sequence (B2RXH2 1-337 limits assumed): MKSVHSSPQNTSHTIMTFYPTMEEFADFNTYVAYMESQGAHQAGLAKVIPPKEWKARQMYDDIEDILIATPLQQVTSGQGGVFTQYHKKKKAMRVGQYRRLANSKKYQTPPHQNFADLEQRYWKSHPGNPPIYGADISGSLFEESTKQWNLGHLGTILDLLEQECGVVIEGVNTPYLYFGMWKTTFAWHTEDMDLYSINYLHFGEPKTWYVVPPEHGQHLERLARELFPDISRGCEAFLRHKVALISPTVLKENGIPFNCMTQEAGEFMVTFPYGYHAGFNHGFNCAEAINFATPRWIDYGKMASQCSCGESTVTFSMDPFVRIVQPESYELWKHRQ
# IMPase Li cell – IMPase inhibition in cells with lithium potentiation; CHO-M1 cells, IP1 TR-FRET (IP-One), carbachol + lithium; Potency, µM (series often up to 59.4 µM), for the others: at the top dose activity, negative = IMPase inhibition, most hits filed as inhibitors; actives 0.35% (n = 210,000); AID 1457;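 note: IP1 builds up when IMPase is blocked and the TR-FRET signal falls; plate controls were basal vehicle for no effect and high inhibitor control for full effect; nearly all actives have a fitted effect of over 50% in size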
#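 CHO cells stably expressing M1 receptor (2000/well, cultured 16–30 h) treated 30 min at 37C with compound plus low lithium. Cytosolic IP1 by TR-FRET (665/620 ratio and 620 channel) after 10 min lysis; AC50 by Hill fit.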
# Sfp PPTase inh – blocks B. subtilis Sfp PPTase activity. Q9F4F7. Biochemical Sfp PPTase activity, qHTS. Potency, µM, without a hit: largest response in the series, negative = inhibition, hits mostly inhibitors. actives 3.5% (n = 310,000). AID 1490;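 note: the enzyme is Sfp with the accession as filed and its product quenches rhodamine fluorescence; 0% = enzyme reaction without inhibitor and -100% = no enzyme wells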
#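 Fluorescence-quenching assay: 15 nM Sfp-PPTase preincubated 15 min at room temperature with compound, then 5 uM rhodamine-CoA and 12.5 uM BHQ-2-labelled YbbR peptide added. Fluorescence (ex 525/em 598 nm) read at start and after 30 min; difference gives rate.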
# Epigenetic reg – epigenetic control regulation, reporter derepression; murine LDR cells, GFP reporter derepression, 30 h; Potency, µM (top dose mostly 53.9 µM), inactives show at the top dose GFP activation, hits mostly activators; actives 0.2% (n = 280,000); AID 1865; note: % of control where 0% means no effect; nearly all actives have a fitted effect of over 60% in size
#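 In this reporter-derepression format, murine cells bearing a silenced integrated CMV-GFP locus incubate with test compound (30 h, 37 C), then are washed and imaged; fluorescent objects of 20–120 um count as induced cells.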
# Active calls of the source: *; ? = inconclusive; . = no result shown; [ ] = remark or other dose. Unless noted, calls come from the whole dose curve; as a rule, active = well fitted curve in the direction sought with a large enough effect; inconclusive = small, poorly fitted or top-dose-only effect, or another doubt; inactive = no such curve, though single readings can be large; an effect the other way counts as inactive or inconclusive. Potency is the fitted concentration of half-maximal effect.
SMILES,GCN5L2 inh,NPSR antag,JMJD2E inh,IMPase Li cell,Sfp PPTase inh,Epigenetic reg
NC(=O)c1ccc(N=Cc2ccc([N+](=O)[O-])s2)cc1,-8%,-33%,22µM*,10%,-4%,?
COC(=O)CCC(=O)OC1(C)C(=O)C2=CN(CCCOC(C)C)C(c3ccc(OC)cc3)=CC2=C(Br)C1=O (centres undefined),-16%,-20%,4.5µM*,.,-19%,-2%
Cc1sc2ncnc(N=Nc3c(O)[nH]c4ccccc34)c2c1C,-3%,3%,-2%,16%,6%,?
O=C(O)CCCCC1CCSS1 (centres undefined),3.2µM*,-4%,5%,5%,-26%,1%
COc1cc(/C=C/C(=O)Nc2ccc(C)cc2)cc(OC)c1OC,-12%,-1%,-1%,3%,-2%,0%
c1ccc2c(c1)ccc1ncccc12,-4%,4%,-22%,-17%,3%,0%
CC[n+]1ccc(C[n+]2ccccc2)c2ccccc21,28µM*,8%,?,3%,50µM*,0%
O=C1NC(=O)c2cc(Nc3ccccc3)c(Nc3ccccc3)cc21,-21%,13µM*,?,20%,7%,1%
S=c1[nH]nc(-c2ccccn2)n1/N=C/c1ccccc1,-2%,-15%,?,-2%,40µM*,-2%
Cc1ccc(NC(=O)Cn2nc(N3CCN(c4ccccc4)CC3)ccc2=O)cc1F,13%,.,.,.,.,7%
COc1ccc(-c2ccc(C3C4C=CCC(C)C4C(=O)N3Cc3ccccc3)c(F)c2)cc1C (centres undefined),.,.,.,.,6%,.
COc1cc(NS(=O)(=O)c2ccc(C)cc2)c2ncccc2c1,-7%,?,6%,13%,19%,?
CCC(C)(C)c1ccc(OCCCC[n+]2cccc(C)c2)c(C(C)(C)CC)c1,-1%,?,5%,18%,32µM*,0%
Cc1cccc(Cn2c(=O)n(Cc3ccc(C(=O)NC4CCN(Cc5ccccc5)CC4)cc3)c(=O)c3ccccc32)c1,-8%,.,.,.,.,5%
O=[N+]([O-])c1ccc(Oc2cccc3cccnc23)c([N+](=O)[O-])c1,-12%,-10%,4%,-3%,?,13µM*
O=C(/C=C/c1ccco1)Nc1cc(Cl)ccc1C(=O)O,-24%,-38%,1%,-8%,56µM*,-2%
COC(=O)CN1C(=O)[C@@H]2[C@H](C1=O)[C@@H]1CC(C(=O)OC)=C[C@@H](C(=O)OC)C3C1=C(C(=O)[C@@]3(C)NC(=O)c1ccccc1)[C@@H]2C (some centres undefined),.,.,.,.,-1%,.
CCc1ccc(NC(=O)Nn2cnnc2)cc1,-4%,.,.,.,9%,.
CCN(C(=O)C(C)N1C(=O)/C(=C/c2ccco2)SC1=S)C1CCS(=O)(=O)C1 (centres undefined),0%,.,.,.,16µM*,.
O=C(Cn1nc(-c2ccco2)ccc1=O)Nc1ccc(Br)cc1,-8%,.,.,.,50µM*,.
CC[C@H](NC(=O)[C@H](CCC(=O)O)NC(=O)[C@H](CCC(=O)O)NC(=O)[C@H](CC(=O)O[S+](=O)([O-])c1cccc2c(NCCN)cccc12)NC(=O)[C@H](CCC(=O)O)NC(=O)[C@H](CC(=O)O)NC(C)=O)C(=O)ON[C@@H](C)C(=O)N[C@@H](CO)C(=O)N[C@@H](CCCCNC(=O)c1ccc(N=Nc2ccc(N(C)C)cc2)cc1)C(N)=O,-8%,.,.,.,-21%,.
O=C(NC(=S)Nc1ccc2[nH]c(=O)[nH]c2c1)c1ccccc1Cl,-25%,.,.,.,2%,.
N#C/C(=C(/O)COc1ccc(Br)cc1)c1nnc2n1CCCCC2,-1%,-6%,-28%,-5%,6%,-2%
CCOC(=O)C1CCCN(C2CC(=O)N(c3cccc(C(F)(F)F)c3)C2=O)C1 (centres undefined),1%,-7%[46.1 µM],-6%,-7%,50µM*,13%
O=C(CSc1nnc(-c2ccccc2)n1Cc1ccco1)Nc1ccc2c(c1)OCCO2,-3%,-16%[46.1 µM],-8%,-7%[38.3 µM],45µM*,0%
CCc1c(C)sc(NC(=O)OC)c1C(N)=O,3%,-1%[46.1 µM],0%,3%[38.3 µM],0%,-1%
